Assay outcomes from PubChem BioAssay.
This is a sample that favours compounds with a hit; in the whole collection about 3% have one here.
TrxR1 substrate – qHTS Assay for Substrates of Mammalian Selenoprotein Thioredoxin Reductase 1 (TrxR1): qHTS; Thioredoxin reductase 1, cytoplasmic (Rattus norvegicus), O89049; purified TrxR1 substrate turnover, NADPH consumption readout; Potency, µM (series often up to 114 µM), inactives show at the top dose activity change, negative = substrate turnover; 0.01% of 390,000 active; AID 588456, 2011; further: on the % scale 0 is the no-effect control and ±100 the full control effect; nearly all actives have a fitted effect of over 50% in size
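Rat TrxR1, dispensed at 90 nM, was prereduced with 400 uM NADPH (final) for 5 min at ~22 deg C, then incubated with compound 15 min before 400 uM selenite. A first-read NADPH fluorescence drop versus no-compound background flagged substrates.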
Nrf2 block – Nrf2 qHTS screen for inhibitors; A549 ARE-Fluc reporter, luciferase luminescence, 18-24 h; Potency, µM (top dose mostly 46 µM), inactives show at the highest dose activity change, negative = inhibition, actives largely listed as inhibitors; 2.1% of 360,000 active; further: on the % scale 0 is the no-effect control and ±100 the full control effect; nearly all actives have a fitted effect of over 60% in size
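Two sequential reads on A549 ARE_Fluc cells exposed to compound for 18-24 h: a CellTiter-Fluor fluorescence read for viability, then a luciferase luminescence read for Nrf2/ARE activity.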
TrxR1 inh – qHTS Assay for Inhibitors of Mammalian Selenoprotein Thioredoxin Reductase 1 (TrxR1): qHTS; Thioredoxin reductase 1, cytoplasmic (Rattus norvegicus), O89049; recombinant rTrxR1, NADPH fluorescence consumption, selenite substrate; Potency, µM (highest dose often 114 µM), without a hit: top-dose activity change, negative = inhibition, hits mostly inhibitors; 1% of 390,000 active; further: on the % scale 0 is the no-effect control and ±100 the full control effect; nearly all actives have a fitted effect of over 65% in size
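Rat TrxR1 (90 nM in the dispensed reagent) was pre-reduced with 400 uM NADPH for 5 min at room temperature, then incubated with compound for 15 min. After 400 uM selenite was added, NADPH fluorescence (Ex 340/Em 450 nm) was followed for 8 min.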
Nrf2 activator – qHTS of Nrf2 Activators; AREc32 ARE-luciferase reporter (MCF7-derived line), luminescence, 24 h; Potency, µM (highest dose often 46.1 µM), inactives show at the highest dose activation, most hits filed as activators; 0.31% of 410,000 active; AID 624171, 2012; further: % of control where 0% means no effect; nearly all actives have a fitted effect of over 65% in size
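Steps: seed AREc32_Fluc cells (1000/well, 5% FBS OPTI-MEM); incubate overnight at 37 deg C; add 23 nL compound; incubate 24 hr; add Steady-Glo; hold 30 min RT; read luminescence.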
A549 tox – Nrf2 qHTS screen for inhibitors: counterscreen for cytotoxicity; Potency, µM (series often up to 46 µM), inactives show at the top dose activity change, negative = cytotoxicity, actives largely listed as inhibitors; 0.16% of 390,000 active; AID 504648, 2011; A549 ARE-Fluc cells, CellTiter-Fluor viability, 18-24 h; further: on the % scale 0 is the no-effect control and ±100 the full control effect
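A549 ARE-Fluc cells in 5% FBS OPTI-MEM, 5000 cells/well, rested 2 h then exposed to compounds in concentration-response for 18-24 h at 37 °C. Viability by CellTiter-Fluor fluorescence (Ex 405/Em 525) after 30 min; luciferase luminescence (BugLite, 15 min, RT) read afterwards.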
GALK inhibitor – qHTS Assay for Inhibitors of Human Galactokinase (GALK) | AID 1868, 2009 | Purified GALK, Kinase-Glo residual ATP luminescence | Potency, µM (highest dose often 57.5 µM), without a hit: at the top dose activity change, negative = inhibition, most hits filed as inhibitors | P51570 | 0.007% of 270,000 active; further: on the % scale 0 is the no-effect control and ±100 the full control effect
Target sequence (P51570 whole entry, looked up): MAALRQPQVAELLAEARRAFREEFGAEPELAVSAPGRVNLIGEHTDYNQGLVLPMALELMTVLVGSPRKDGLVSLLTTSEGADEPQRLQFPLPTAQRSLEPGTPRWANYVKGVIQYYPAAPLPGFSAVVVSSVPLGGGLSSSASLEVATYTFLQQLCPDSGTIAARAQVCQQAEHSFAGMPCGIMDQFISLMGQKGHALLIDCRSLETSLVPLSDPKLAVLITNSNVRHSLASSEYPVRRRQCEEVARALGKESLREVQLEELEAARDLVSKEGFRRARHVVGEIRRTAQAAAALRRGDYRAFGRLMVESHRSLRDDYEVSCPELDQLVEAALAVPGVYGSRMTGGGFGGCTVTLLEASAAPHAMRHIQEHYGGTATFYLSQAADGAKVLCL
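5 nM enzyme, 35 uM ATP, 100 uM galactose, 20 mM HEPES pH8.0, 5 mM MgCl2; 1 h RT; residual ATP by Kinase-Glo Plus luminescence, qHTS format.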
The depositor's hits bear a star; ! = not active in a repeat; [ ] = dose if it differs, or a comment. The call rests on the fitted dose curve; in most records, active means well fitted curve in the direction sought with a large enough effect; inconclusive means small, poorly fitted or top-dose-only effect, or another doubt; inactive means no such curve, though single readings can be large; an effect the other way counts as inactive or inconclusive. Potency means the concentration at half of the fitted maximal effect.

How did CCOc1ccc(/C=C/C(=O)c2ccccc2)cc1 do in these assays?
TrxR1 substrate: -3%; Nrf2 block: inconclusive; TrxR1 inh: 0%[2.29 µM]; Nrf2 activator: 9%; A549 tox: -1%; GALK inhibitor: 4%

How did COc1cccc(-c2nc3c(c(SCc4ccccc4)n2)Cc2c(CO)cnc(C)c2O3)c1 do in these assays?
TrxR1 substrate: -1%; Nrf2 block: inconclusive; TrxR1 inh: -14%; Nrf2 activator: 4%; A549 tox: 13%

What do the screens show for `Cc1ccc(CN(C)C(=O)c2ccc3c(c2)NC(=O)CS3)o1`?
TrxR1 substrate: -2%; Nrf2 block: -6%; TrxR1 inh: 18µM*; Nrf2 activator: 6%; A549 tox: 3%; GALK inhibitor: 0%

Results for COc1ccc(C(=O)/C=C/C(=O)N(CC(=O)NC2CCCCC2)CC2CCCO2)c(O)c1 (centres undefined) ?
TrxR1 substrate: -14%; Nrf2 block: 21µM*; TrxR1 inh: 1.3µM*; Nrf2 activator: inconclusive; A549 tox: inconclusive; GALK inhibitor: -1%

What do the screens show for `CCOC(=O)C1=C(C)N(c2ccc(C)cc2)C(=O)/C1=C\c1ccc(O)c(OC)c1`?
TrxR1 substrate: 4%; Nrf2 block: -73%; TrxR1 inh: 18µM*; Nrf2 activator: inconclusive; A549 tox: -14%; GALK inhibitor: -1%

What do the screens show for `N#Cc1ccc(CN2CCN(C(=O)CNC(=O)Cc3cccc4ccccc34)CC2)cc1`?
TrxR1 substrate: -2%; Nrf2 block: 5.8µM*; TrxR1 inh: -19%; Nrf2 activator: 0%; A549 tox: -14%

Results for C[n+]1ccc(/C=N/Nc2nc(Cl)c(C#N)c(Cl)c2Cl)cc1 ?
TrxR1 substrate: -18%; Nrf2 block: -9%; TrxR1 inh: 3.5µM*; Nrf2 activator: 13µM*; A549 tox: 23%; GALK inhibitor: -6%

How did Cc1nn(CCCC(=O)Nc2cc(Oc3ccccc3)cc([N+](=O)[O-])c2)c(C)c1[N+](=O)[O-] do in these assays?
TrxR1 substrate: -8%; Nrf2 block: inconclusive; TrxR1 inh: -4%; Nrf2 activator: 5%; A549 tox: -3%; GALK inhibitor: 3%

How did O=S1(=O)c2cccc3cccc(c23)N1Cc1nnc(-c2ccccc2Br)o1 do in these assays?
TrxR1 substrate: 21%; Nrf2 block: 21µM*; TrxR1 inh: 9%; Nrf2 activator: 4%; A549 tox: -22%; GALK inhibitor: 0%

What do the screens show for `CCN(CC)C(=O)N1CCN(C(=O)N(CC)CC)CC1`?
TrxR1 substrate: 6%[57.1 µM]; Nrf2 block: 2%; TrxR1 inh: 5%[57.1 µM]; Nrf2 activator: -1%; A549 tox: 0%; GALK inhibitor: 1%

Results for COc1ccc(Cn2c(C(=O)O)c(CNCc3ccc(OC)cc3OC)c3ccc(C)cc32)cc1 ?
TrxR1 substrate: 2%; Nrf2 block: inconclusive; TrxR1 inh: 16%; Nrf2 activator: 4%; A549 tox: 13µM*

Results for O=C(COc1ccccc1)Nc1ccccc1Oc1ccccc1 ?
TrxR1 substrate: -16%; Nrf2 block: inconclusive; TrxR1 inh: -13%; Nrf2 activator: -1%[9.22 µM]; A549 tox: 22%; GALK inhibitor: -2%

What do the screens show for `COc1ccc(Cl)cc1NC(=O)CSc1c2c(nc3ccccc13)CCC2`?
TrxR1 substrate: -2%; Nrf2 block: 3%; TrxR1 inh: 7%; Nrf2 activator: inconclusive; A549 tox: 3%

What do the screens show for `CCc1ccc2[nH]c3nc(SCC(=O)NNC(=O)c4ccc(C(C)(C)C)cc4)nnc3c2c1`?
TrxR1 substrate: 9%[57.1 µM]; Nrf2 block: inconclusive; TrxR1 inh: inconclusive; Nrf2 activator: -1%; A549 tox: 12µM*; GALK inhibitor: 2%

How did O=C(c1ccccc1)c1ccc2nc(-c3ccco3)c(-c3ccco3)nc2c1 do in these assays?
TrxR1 substrate: 5%[57.1 µM]; Nrf2 block: 20%; TrxR1 inh: 2.8µM*; Nrf2 activator: inconclusive; A549 tox: inconclusive; GALK inhibitor: -5%

How did Nc1nc(CSC(=S)N2CCOCC2)nc(Nc2ccccc2)n1 do in these assays?
TrxR1 substrate: -1%; Nrf2 block: inconclusive; TrxR1 inh: -6%; Nrf2 activator: 12%; A549 tox: 8%; GALK inhibitor: 0%

Results for C=CCN1C=C/C(=C\C=C(C#N)C#N)c2ccccc21 ?
TrxR1 substrate: -20%[57.1 µM]; Nrf2 block: inconclusive; TrxR1 inh: 1%[57.1 µM]; Nrf2 activator: 3%; A549 tox: 18µM*; GALK inhibitor: 3%

What do the screens show for `CCn1cc(CCC(=O)NCc2ccc(C)cc2)c2ccccc21`?
TrxR1 substrate: -2%; Nrf2 block: 2%; TrxR1 inh: 9%; Nrf2 activator: 0%; A549 tox: -1%

What do the screens show for `CN1/C(=C\C(=S)NC(=O)c2ccc([N+](=O)[O-])cc2)C(C)(C)c2ccccc21`?
TrxR1 substrate: -2%; Nrf2 block: inconclusive; TrxR1 inh: -5%; Nrf2 activator: 2%; A549 tox: -17%; GALK inhibitor: 0%

Results for Cc1cccc(NC(=O)COC(=O)c2ccc([N+](=O)[O-])o2)c1C ?
TrxR1 substrate: -3%[57.1 µM]; Nrf2 block: -28%; TrxR1 inh: inconclusive; Nrf2 activator: 5%; A549 tox: 1%; GALK inhibitor: 0%

How did Cc1ccc(C(=O)N/N=C/c2ccc(-c3cccc(Cl)c3)o2)cn1 do in these assays?
TrxR1 substrate: -2%[57.1 µM]; Nrf2 block: -21%; TrxR1 inh: -7%[57.1 µM]; Nrf2 activator: 0%; A549 tox: -19%; GALK inhibitor: -5%

Results for Cc1sc2ncnc(N3CCC(C(=O)Nc4cc(Cl)ccc4Cl)CC3)c2c1C ?
TrxR1 substrate: 6%; Nrf2 block: inconclusive; TrxR1 inh: 9%; Nrf2 activator: -1%; A549 tox: -13%

How did O=S(=O)(c1ccc(Br)cc1)c1nnn2c1nc(Nc1cccc(C(F)(F)F)c1)c1sccc12 do in these assays?
TrxR1 substrate: 6%; Nrf2 block: 26%; TrxR1 inh: 15%; Nrf2 activator: -1%; A549 tox: 12%

Results for COc1cccc(CNC(=O)c2sc3nc[nH]c(=O)c3c2C)c1 ?
TrxR1 substrate: 5%[57.1 µM]; TrxR1 inh: 35%[57.1 µM]; Nrf2 activator: 0%; A549 tox: 5%

Results for CN(C)S(=O)(=O)c1cccc(NC(=O)COC(=O)c2ccc([N+](=O)[O-])o2)c1 ?
TrxR1 substrate: -7%; Nrf2 block: 14%; TrxR1 inh: 25µM*; Nrf2 activator: 6%; A549 tox: -18%; GALK inhibitor: -3%

Results for O=c1c2ccccc2sc2ccc(C#CC3(O)CCCCC3)cc12 ?
TrxR1 substrate: 10%; Nrf2 block: 21µM*; TrxR1 inh: 13%; Nrf2 activator: -1%; A549 tox: 0%
